# Screening data: PubChem BioAssay, National Center for Advancing Translational Sciences (NCATS)
# HP1b chromo inh = HTS for Inhibitors of HP1-beta Chromodomain Interactions with Methylated Histone Tails; Chromobox protein homolog 1 (Homo sapiens), P83916; Potency, µM (top dose mostly 114 µM), hits mostly inhibitors; AlphaScreen HP1-beta / biotin-H3K9me3 peptide binding; hit rate 0.56% among 390,000; also: nearly all actives have a fitted effect of over 70% in size
#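 Compound inhibition of the preformed complex between 50 nM HP1-beta and 50 nM biotinylated H3K9me3 peptide was read by AlphaScreen. Buffer was PBS pH 7.4 with 0.01% Tween-20. Incubations ran 30 min at room temperature, with 10 ug/mL donor/acceptor beads.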
# PLK1 PBD block = qHTS for Inhibitors of PLK1-PDB (polo-like kinase 1 - polo-box domain): Primary Screen; Serine/threonine-protein kinase PLK1 (Homo sapiens), P53350; Plk1 PBD binding of FITC phosphopeptide, fluorescence polarization; Potency, µM, most hits filed as inhibitors; hit rate 2.8% among 360,000; AID 720504, 2013; also: series mostly up to about 57 µM; nearly all actives have a fitted effect of over 65% in size
# PI5P4Ka inh = qHTS for Inhibitors of phosphatidylinositol 5-phosphate 4-kinase (PI5P4K); max response, %; PI5P4Kalpha enzyme, ADP-Glo luminescence, 60 min; stronger effect = lower value; hit rate 1.2% among 330,000; Phosphatidylinositol 5-phosphate 4-kinase type-2 alpha (Homo sapiens), P48426; active = max response of -50% or lower; inconclusive = between -30% and -50%; inactive = -30% or higher; also: value at the top dose of about 77 µM
#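 qHTS, 1536-well: enzyme/substrate mix, compound by pin tool, 5 microM ATP final; RT 60 min; ADP-Glo reagents 1 (45 min) then 2 (30 min); luminescence.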
# G9a block = qHTS Assay for Inhibitors of Histone Lysine Methyltransferase G9a; hit rate 8.8% among 350,000; G9a H3K9 monomethylation, AlphaScreen, 2 h; Histone-lysine N-methyltransferase EHMT2 (Homo sapiens), Q96KQ7; Potency, µM (doses to about 102 µM), most hits filed as inhibitors; also: nearly all actives have a fitted effect of over 75% in size
#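 Readings reflect AlphaScreen signal from monomethyl-H3K9 antibody detection. HMT at 20 nM; substrate b-H3K9 500 nM; cofactor SAM 20 uM; 2 h RT reaction; compounds tested as titrations in qHTS with 15 min preincubation.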
# JMJD2A Tudor inh = qHTS Assay for Inhibitors of JMJD2A-Tudor Domain. Lysine-specific demethylase 4A (Homo sapiens), O75164. Potency, µM (titrated, usually from 114 µM), usual class: inhibitors. hit rate 4.4% among 390,000. AID 504339, 2011. AlphaScreen JMJD2A-Tudor / H3K4me3 peptide binding; also: nearly all actives have a fitted effect of over 50% in size
# BAZ2B inh = qHTS Assay for Inhibitors of BAZ2B. Bromodomain adjacent to zinc finger domain protein 2B (Homo sapiens), Q9UIF8. AlphaScreen BAZ2B-H3K14Ac peptide displacement. Potency, µM (series often up to 114 µM), usual class: inhibitors. hit rate 4.4% among 360,000; also: nearly all actives have a fitted effect of over 60% in size
#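 AlphaScreen luminescence quantifies BAZ2B engagement of H3K14Ac peptide; the protein and biotinylated peptide are both at 50 nM final, buffer PBS pH 7.4 with 0.01% Tween-20, all steps at room temperature.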
# A number is an active result; 0 = inactive; ? = inconclusive; - = no result shown; ! = a repeat was not active; [ ] = remark or other dose. Sampled rows, rich in hits. Any-hit rate of the full collection: about 12%. Unless noted, calls follow the shape of the dose curve; as a rule, active = well fitted curve in the direction sought with a large enough effect; inconclusive = small, poorly fitted or top-dose-only effect, or another doubt; inactive = no such curve, though single readings can be large; an effect the other way counts as inactive or inconclusive.
SMILES,HP1b chromo inh,PLK1 PBD block,PI5P4Ka inh,G9a block,JMJD2A Tudor inh,BAZ2B inh
CC(C)CCNC(=O)c1cccc(C(=O)NCCC(C)C)c1,0,24µM,0,0,0[11.4 µM],0
Cc1cc(NC(=O)Cn2nc(C)n3cccc3c2=O)ccc1Br,0,-,-,0,0,0
CCOC(=O)C(CC)Sc1ncnc2sc3c(c12)CCCC3 (configuration not stated),0,-,-,0,0,0
Clc1ccc(N2COC3c4cccc5cccc(c45)C32)cc1 (configuration not stated),0,0,0,0,0,0
COc1cc(C(CC(=O)Nc2cc(C)ccc2C)N2Cc3ccccc3C2=O)cc(OC)c1OC (configuration not stated),0,-,-,0,0,0
CC(C)OC(=O)C(=O)NNc1ccccc1,0,0,0,?,0,0
CCOC(=O)C(C)Sc1ccc2nnc(-c3ccc(F)cc3)n2n1 (configuration not stated),0,?,-,7.9µM,0,0
CCc1cc(-c2n[nH]c(=S)n2CC)cs1,0,?,0,?,8.91µM,0
CN1/C(=C/c2cccc[n+]2C)Sc2ccccc21,0,0,0,25µM,?,?
CSc1ccccc1NC(=O)C1(C)CCN1C(=O)Cc1ccccc1Cl (configuration not stated),-,0,0,-,-,-
COc1cc(/C=C2\C(=O)NN(c3ccc(C)cc3)C2=O)cc([N+](=O)[O-])c1O,?,?,-53.8,14.1µM,?,39.8µM
O=C(COC(=O)c1ccco1)Nc1ccccc1[N+](=O)[O-],0,0,0,0,0,0
COc1ccc2nc(CCN(C)C(=O)C3CCC(=O)N(Cc4cccc(F)c4)C3)[nH]c2c1 (configuration not stated),0,?,0,0,0,50µM
COc1cc(S(=O)(=O)NCCc2c(C)[nH]c3ccccc23)c(C)cc1C,?,-,-,?,28µM,35µM
Cc1ccc(C)c(OCCn2cc(/C=C(\C#N)C(=O)NCC3CCCO3)c3ccccc32)c1 (configuration not stated),0,30µM,0,0,?,0
Cc1ccc(C(=O)NC(=S)N2CC(C)OC(C)C2)cc1[N+](=O)[O-] (configuration not stated),0,0,-,40µM,0,0
Cc1sc(NC(=S)NC(=O)c2ccco2)c(C(N)=O)c1C,0,?,0,40µM,0[11.4 µM],0
Nc1ccccc1Nc1cc(-c2cccc(Cl)c2)nn1-c1ccccc1,?,0,0,28µM,22µM,22µM
Nc1ncnc2c1ncn2[C@@H]1O[C@H](C(=O)NS(=O)(=O)c2cccs2)[C@@H](O)[C@H]1O,-,0,0,-,-,-
COc1cc(OC)cc(C(=O)/C=C2\Sc3ccccc3N2C)c1,0,0,0,-,0,0
COc1cccc(CCOC(=O)c2c(-c3ccsc3)oc3c2C(OC(C)=O)CCC3)c1 (configuration not stated),-,0,0,-,-,-
COC(=O)CCN1CCN(S(=O)(=O)c2ccccc2Br)CC1,?,0,0,3.55µM,0.794µM,20µM
CC(=O)n1cc(Nc2ccccc2C(=O)O)c2ccccc21,0,0,0,40µM,0,0
CN(C)CCCN(C(=O)COc1ccc(Cl)cc1)c1nc2cc3c(cc2s1)OCCO3,0,0,0,50µM,?,0
COc1cc(/C=C(\C#N)C(=O)NCCc2ccccc2)cc(OC)c1O,0,0,?,32µM,0,0
SMILES,HP1b chromo inh,PLK1 PBD block,PI5P4Ka inh,G9a block,JMJD2A Tudor inh,BAZ2B inh
CCOc1ccc(CNC(=O)c2cccc(NC(=O)N3CCSc4ncccc43)c2)cc1,0,-,-,?,0,0
CN1C2CCC1/C(=C/c1cccn1C)C(=O)/C2=C\c1cccn1C,?,0,0,?,45µM,45µM
CCOC(=O)c1c(NC(=O)/C=C\C(=O)O)sc(C)c1-c1ccccc1,0,21µM,?,?,?,0
O=C(NCc1ccccn1)c1cc(S(=O)(=O)N2CCCCCC2)ccc1Cl,0,0,0,-,0,0
O=C(Nc1ccc2c(c1)OCO2)NC1(C(F)(F)F)Oc2ccccc2O1,0,0,0,6.3µM,0,0
Cc1ccc2c(c1)c(=O)c(S(=O)(=O)c1ccc(F)cc1)cn2CC(=O)Nc1ccc2c(c1)OCO2,0,-,-,0,0,0
Cc1ccc(C)c(N(C(=O)c2snc(C(N)=O)c2N)C(C(=O)NCC2CCCO2)c2cccs2)c1 (configuration not stated),0,30µM,0,0,11µM,0
COc1ccc(OC)c(CCNC(=O)c2ccc3[nH]c(C)c(C)c3c2)c1,0,-,-,0,0,?
Cc1ccc(-c2c3c(=O)n(C)c(=O)n(C)c3c3cnc4ccccc4n23)cc1,0,-,-,0,0,0
O=C1NC[C@H](c2ccccc2)OC(=O)[C@H](Cc2ccc(F)cc2)C/C=C\C[C@H]1CC(=O)N(CCO)Cc1ccccc1,0,0,0,-,0,-
COc1ccc(CC(=O)OCC(=O)Nc2ncc(Cl)c(C)c2Cl)cc1,0,0,0,?,0,?
COc1ccccc1C(=O)N/C(=C\c1cn(C)c2ccccc12)C(=O)NCCCn1ccnc1,0,0,0,0,?,?
Cc1ccc2c(c1)[C@H]1[C@H](CO2)[C@H](c2ccccc2)[C@]2(C)C(=O)N(Cc3ccc(F)cc3)CC(=O)N12,0,0,0,-,?,-
Cc1ccc(S(=O)(=O)Nc2cc3c(C(=O)O)c(C)oc3c3ccccc23)c(C)c1,?,?,0,50.1µM,?,50.1µM
CN(C)c1cccc(NC(=O)c2ccco2)c1,0,0,0,?,0,?
CSCCC(NC(=O)c1ccccc1Cl)C(=O)OCC(=O)N1CCCC1=O (configuration not stated),0,0,0,0,0,0
C/C(=N\OCC(=O)OCC(=O)N(Cc1ccccc1)C(C)(C)C)c1ccc2c(c1)OCO2,0,0,0,0,0,0
NC(=O)C1CCN(c2nc(-c3cccnc3)cs2)CC1,0,-,-,0[12.7 µM],79µM,0
COc1ccc(S(=O)(=O)NCC(c2cccnc2)N2CCN(c3ccc(F)cc3)CC2)cc1C (configuration not stated),0,0,0,?,?,?
O=c1[nH]nc2c3ccccc3occ1-2,-,0,0,-,-,-
COc1cc(/C=N/NC(=O)c2cccc([N+](=O)[O-])c2)cc(OC)c1O,0,0,0,?,0,0
Cc1noc(C)c1C(=O)N1CCC2(CCN(C(=O)Nc3ccccc3)CC2)CC1,-,-,-,0[12.7 µM],-,-
Cc1cc(C(=O)NC(Cc2ccccc2)C(=O)O)c(C)o1 (configuration not stated),0,0,0,70.8µM,0,0
S=c1[nH]nc(C2CCCCC2)n1/N=C/c1ccncc1,0,0,0,?,5µM,0
Nc1ccc(S(=O)(=O)Nc2ccccn2)cc1,0,0,0,25µM!,0,0
C#CCOCCOCCOCCNc1nc(N2CCN(C(=O)[C@H]([C@@H](C)CC)n3cc([C@@H](N)CO)nn3)CC2)nc(N2CCN(C(=O)[C@H]([C@@H](C)CC)n3cc([C@@H](N)CO)nn3)CC2)n1,-,-,-,0[12.7 µM],-,22µM
